# Source: PubChem BioAssay AID1917 (Vanderbilt High Throughput Screening Facility, 2009)
# Screen size: about 3,000 compounds; about 1,600 (53%) were called active. Roughly 10% stayed inconclusive and do not appear here. The set was probably picked from earlier hits. Only a sample is shown. A number with no mark means an inactive call.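 Rule for the calls: active = Flux at 10 µM at least 3 SD below or above vehicle control mean in one or both replicates; inconclusive = no clear call, values can overlap the other calls; inactive = the rest.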
# Biological target: ATP-sensitive inward rectifier potassium channel 1 (Homo sapiens) (UniProt P48048)
# Sequence (P48048 whole entry, looked up): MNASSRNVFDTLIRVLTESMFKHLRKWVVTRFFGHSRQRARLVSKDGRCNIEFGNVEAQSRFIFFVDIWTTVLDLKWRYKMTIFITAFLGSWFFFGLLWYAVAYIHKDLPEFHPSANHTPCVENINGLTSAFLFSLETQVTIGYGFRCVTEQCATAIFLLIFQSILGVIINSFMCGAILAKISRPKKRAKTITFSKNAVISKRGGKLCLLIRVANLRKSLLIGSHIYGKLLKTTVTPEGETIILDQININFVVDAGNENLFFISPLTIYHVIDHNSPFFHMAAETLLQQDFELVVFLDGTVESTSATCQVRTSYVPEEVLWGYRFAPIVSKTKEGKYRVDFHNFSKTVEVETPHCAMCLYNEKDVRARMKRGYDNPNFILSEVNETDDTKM
# Test: retested modulators of human Kir1.1 channel – cell-based, thallium flux, duplicate, resupplied hits, confirmation (AID 1917)
# Conditions: ROMK thallium flux, fluorescence ratio; at 10 µM; stronger effect = lower value
row,SMILES,normalized thallium flux (F/F0 slope)
1,Cc1cccc(Oc2c([N+](=O)[O-])c(=O)n(C)c3ccccc23)c1,0.063 (active)
2,COc1ccccc1-n1c(C)nc2cc(C(=O)NCc3ccc4c(c3)OCO4)ccc21,0.0924
3,Cc1cccc(-n2c(SCC(=O)Nc3cccc(S(=O)(=O)NC4=NCCCCC4)c3)nc3ccccc3c2=O)c1C,0.0482 (active)
4,CCOc1ccc2nc(N3CCCN(C(=O)Nc4ccccc4C)CC3)c(C#N)cc2c1,0.0592 (active)
5,CC(=O)Nc1cccc(OCC(=O)/C=C2\N(C)c3ccccc3C2(C)C)c1,0.0622 (active)
6,Cc1cc(Br)ccc1NC(=O)c1cnc(N2CCN(c3ccccn3)CC2)c2ccccc12,0.0609 (active)
7,CCOC(=O)Cc1csc(SCC(=O)NC(C)C23CC4CC(CC(C4)C2)C3)n1 (stereo not drawn),0.0513 (active)
8,CN(C)/C=C(/C(=O)c1ccc(Cl)c(Cl)c1)c1nnnn1-c1ccccc1,0.0735
9,N=c1n(CCc2ccccc2)c2ccccc2n1Cc1ccccc1F,0.0479 (active)
10,COc1ccc(N=Cc2c(O)[nH]c3ccccc23)cc1OC,0.0799
11,COc1ccc(Br)cc1C(=O)Nc1cccc(C)c1C,0.0855
12,N#C/C(=C\c1ccccc1C(F)(F)F)C(=O)Nc1ccccc1F,0.0489 (active)
13,COc1ccc(C(CCNCc2ccccc2F)c2ccc(F)cc2)cc1 (stereo not drawn),0.0609 (active)
14,COc1ccc2[nH]c(=O)c(CNc3ccc(C)c(C)c3)cc2c1,0.0713
15,CCOc1ccccc1C1C(C(=O)OC)=CN(C)C=C1C(=O)OC,0.0653 (active)
16,Cc1cc(NC(=O)/C=C/C(=O)N(c2ccccc2C)C(C(=O)NC2CCCC2)c2ccc(F)cc2)no1 (stereo not drawn),0.0543 (active)
17,Cc1cc(/C=C2/C(=N)N3C(=NC2=O)SN=C3S(C)(=O)=O)c(C)n1-c1ccccc1,0.0746
18,CC(C)(C)CC(C)(C)NCC(O)COCCOc1ccc(Br)cc1 (stereo not drawn),0.0489 (active)
19,Cc1ccc(C(=O)C[n+]2cc(-c3ccccc3)n3c2CCCCC3)cc1,0.0564 (active)
20,Cc1ccc(CNC(=O)CC2Sc3ccccc3NC2=O)cc1 (stereo not drawn),0.086
21,CCCCc1nc(NCCN)c(C#N)c2c1CSC(C)(C)C2,0.0552 (active)
22,COCCNC(=O)/C(C#N)=C/c1cccc(OCc2ccccc2)c1,0.042 (active)
23,O=C(/C=C/c1ccc(Cl)cc1Cl)c1cccnc1,0.0511 (active)
